We go through 39 compounds from PubChem BioAssay (NCATS).

Active and inactive are the calls of the source. Calls follow the shape of the dose curve; as a rule, active = well fitted activation curve with a large enough effect; inconclusive = small, poorly fitted or top-dose-only effect; inactive = flat fitted curve, though single readings scatter.

A short description of this test: Cellular Toxicity (caspase-3) Mesangial (AID 660).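 Also: cells exposed to compound for 16 h before the caspase read.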 The settings on record: mesangial cells, normalized: DMSO 0%, 100 µM tamoxifen 100%; at 91.7 µM (top of the series). Put shortly:
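Human renal glomerular mesangial cells (1000/well) were treated with compounds for 16 h at 37 °C in complete medium, then caspase 3/7 activity was read by Caspase-Glo luminescence. Data were normalized to DMSO and 100 uM tamoxifen; AC50 from Hill fits.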
In the case of `O=CNc1ccccc1`, the caspase-3 activation was -0.303% (inactive).

In the case of `Cc1ccc(C#N)cc1`, the caspase-3 activation is -0.175% (inactive).

On to `CC(C)C=O`, for which the caspase-3 activation was 1.06% (inactive).

On to `CCCCCCC=O`, for which the caspase-3 activation is -0.687% (inactive).

In the case of `CN(C)c1cccc(O)c1`, the caspase-3 activation is 1.93% (inactive).

Take `O=C(O)c1ccc(Cl)cc1Cl`: the caspase-3 activation was -1.03% (inactive).

For `CCCC(Cl)CCCC(Cl)CCC(Cl)CCC(Cl)CCC(Cl)CCCC(Cl)CCC` (centres undefined), the caspase-3 activation is 1.24% (inactive).

On to `CNC(=O)c1ccccc1`, for which the caspase-3 activation is 0.192% (inactive).

`ClCCl`: the caspase-3 activation was -1.27% (inactive).

In the case of `CC(=O)Nc1ccc(C)cc1`, the caspase-3 activation was 0.522% (inactive).

Regarding `CC(C)(c1cc(Br)c(OCC(Br)CBr)c(Br)c1)c1cc(Br)c(OCC(Br)CBr)c(Br)c1` (centres undefined), the caspase-3 activation was 0.758% (inactive).

Regarding `CC(=O)Nc1ccc(N)cc1`, the caspase-3 activation is 0.253% (inactive).

`Cc1ccccc1C(N)=O`: the caspase-3 activation was 2.19% (inactive).

For the compound `CC(=O)C1(C)CC2=C(CCCC2(C)C)CC1C` (centres undefined), the caspase-3 activation is 1.57% (inactive).

For the compound `CC(C=O)Cc1ccc(C(C)(C)C)cc1` (centres undefined), the caspase-3 activation was 0.925% (inactive).

For `CCCCN(CCO)CCCC`, the caspase-3 activation was 0.749% (inactive).

Take `CC(O)CC(C)O` (centres undefined): the caspase-3 activation was 0.0132% (inactive).

For `OCCO`, the caspase-3 activation was -0.444% (inactive).

For the compound `CC(=O)OC(C)=O`, the caspase-3 activation is 0.184% (inactive).

Turning to `NS(=O)(=O)O`, the caspase-3 activation is 1.36% (inactive).

Regarding `CCOC(=O)C(C)C(C)=O` (centres undefined), the caspase-3 activation was 1.11% (inactive).

For the compound `Cc1ccc(C)c([N+](=O)[O-])c1`, the caspase-3 activation was 0.386% (inactive).

Regarding `C=C(C)C(=O)OCCCCCCCCCC`, the caspase-3 activation is -0.0364% (inactive).

Turning to `COC(=O)CCCC(=O)OC`, the caspase-3 activation was -0.518% (inactive).

In the case of `c1ccc(Nc2ccccc2)cc1`, the caspase-3 activation is -0.717% (inactive).

Regarding `O=C(O)c1cc(Cl)cc(Cl)c1`, the caspase-3 activation was -0.386% (inactive).

For `CC/C=C1/OC(=O)c2ccccc21`, the caspase-3 activation is 0.157% (inactive).

On to `Cc1ccco1`, for which the caspase-3 activation was 0.332% (inactive).

Take `NCCCCCCN`: the caspase-3 activation is 0.654% (inactive).

Consider `BrC/C=C/CBr`, for which the caspase-3 activation was -0.978% (inactive).

For `CC(=C/C=C/C(C)=C/C=C/C=C(C)/C=C/C=C(C)/C=C/C(=O)O)/C=C/C(=O)O`, the caspase-3 activation is -0.768% (inactive).

Regarding `CCOC(C)(C)C`, the caspase-3 activation is -0.979% (inactive).

Regarding `O=C(O)c1cccc(Cl)c1Cl`, the caspase-3 activation is 0.259% (inactive).

On to `COc1ccc(OC)cc1`, for which the caspase-3 activation was 0.503% (inactive).

Take `Clc1cc(Cl)cc(Cl)c1`: the caspase-3 activation is -0.669% (inactive).

As to `Cc1c(C(=O)O)cccc1[N+](=O)[O-]`, the caspase-3 activation is -0.447% (inactive).

On to `CCCCCCCCCCCCC1CO1` (centres undefined), for which the caspase-3 activation is -0.00149% (inactive).

On to `COCCOC(=O)c1ccccc1C(=O)OCCOC`, for which the caspase-3 activation is 1.04% (inactive).

As for `CCCCCCCCC`, the caspase-3 activation was -0.687% (inactive).
